We go through seven compounds from PubChem BioAssay (NCATS).

“And” between values parts separate entries of the source, which are not always exact repeats. Equal entries are not always repeated. Results filed as inconclusive are left out. The source made the active and inactive calls. Unless noted, calls follow the shape of the full dose curve.

Test [1] concerns the target Estrogen receptor (Homo sapiens) (UniProt P03372). Put plainly: qHTS assay for small molecule agonists of estrogen receptor alpha signaling (AID 588514).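 Also: 0% = vehicle only and 100% = reference agonist; nearly all actives have a fitted effect of over 70% in size.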 The gist of the method:
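ER-alpha-UAS-bla GripTite HEK293 cells, 5000/well in 2% charcoal/dextran-stripped FBS medium, treated with compound titrations 18 h at 37 C. CCF4 beta-lactamase read by fluorescence after 2 h RT; normalised to 20 nM 17-beta-estradiol (100%) and DMSO (0%), Hill fit for EC50 and efficacy.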

Test [2] concerns the target Vitamin D3 receptor (Homo sapiens) (UniProt P11473). Put plainly: qHTS assay for small molecule antagonists of vitamin D receptor signaling (AID 588541).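 Also: receptor activated by calcitriol during compound treatment; % is scaled to controls: 0 for no effect and ±100 for the full control effect.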 In short, it runs like this:
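Antagonist-mode beta-lactamase reporter assay: HEK293T VDR-UAS-bla cells were exposed to titrated compound alongside 1-alpha,25-dihydroxyvitamin D3 at 3 nM final for 16 h. Values were normalized to the 50 nM agonist control and DMSO basal, with IC50 and efficacy from Hill equation fits.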
For orientation: In qHTS, concentration-response curves come from the screen itself.

In test [3] the target is Thyroid hormone receptor beta (Homo sapiens) (UniProt P10828). Put plainly: qHTS assay for small molecule agonists of thyroid hormone receptor beta signaling (AID 588545).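 Also: 0% = DMSO only and 100% = 10 nM T3.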 In short, it runs like this: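 TR-UAS-bla GripTite HEK 293 cells (2500/well, medium with 2% charcoal/dextran FBS) were treated in agonist mode for 18 h at 37 C, titrated. Beta-lactamase was read by CCF4 ratio after 2 h; normalized to 10 nM T3 (100%) and DMSO, Hill-fitted for EC50 and efficacy.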
Sequence of Thyroid hormone receptor beta (Homo sapiens) (P10828 whole entry, looked up): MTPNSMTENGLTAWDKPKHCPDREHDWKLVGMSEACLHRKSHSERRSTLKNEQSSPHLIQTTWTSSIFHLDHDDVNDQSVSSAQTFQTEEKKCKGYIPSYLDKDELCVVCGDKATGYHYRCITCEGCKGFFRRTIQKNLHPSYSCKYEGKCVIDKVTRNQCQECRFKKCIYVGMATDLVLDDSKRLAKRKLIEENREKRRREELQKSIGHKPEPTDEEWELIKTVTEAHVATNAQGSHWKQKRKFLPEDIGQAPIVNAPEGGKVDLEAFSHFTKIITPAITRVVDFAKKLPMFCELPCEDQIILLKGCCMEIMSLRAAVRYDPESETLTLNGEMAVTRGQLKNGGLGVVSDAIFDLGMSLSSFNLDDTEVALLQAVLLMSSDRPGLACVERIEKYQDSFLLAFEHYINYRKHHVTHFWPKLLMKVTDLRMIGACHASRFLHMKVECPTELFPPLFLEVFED

Test [4] shares this target. The test can be described thus: qHTS assay for small molecule antagonists of thyroid hormone receptor beta signaling (AID 588547; active = well fitted inhibition curve with a large enough effect in the signal ratio, with a control signal flat, not every such curve was filed as active; the % refers to the signal ratio;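 also: cells stimulated with 0.4 nM T3 agonist during compound exposure; % is scaled to controls: 0 for no effect and ±100 for the full control effect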). Conditions: TR-UAS-bla HEK293, beta-lactamase ratio, antagonist mode, 18 h. In short, it runs like this:
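Inhibition of T3-driven (0.4nM final) beta-lactamase reporter activity was measured over 0.59 nM to 92 uM compound after 18 h at 37 C. The cells were GripTite HEK293 TR-UAS-bla in charcoal/dextran-stripped serum, with CCF4 ratio read-out and IC50 from Hill fits.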

Test [5] in a line: qHTS assay for small molecule agonists of the antioxidant response element (ARE) signaling pathway (AID 651741; active = well fitted activation curve with a large enough effect in the signal ratio; the % refers to the signal ratio; also: potency is read from the fitted curve at half-maximal effect; as to activation: % of control where 0% means no effect). In short, it runs like this:
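Quantitative HTS in HepG2 cells stably expressing an ARE-beta-lactamase reporter; 16 h compound exposure at 37 C, followed by 2 h room-temperature incubation with LiveBLAzer B/G FRET substrate and fluorescence measurement.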

Test [6] in a line: qHTS assay for small molecule activators of the nuclear factor-kappa B (NF-kB) signaling pathway (AID 651749; active = well fitted activation curve with a large enough effect in the signal ratio; the % refers to the signal ratio; also: % of control where 0% means no effect). Conditions: NF-kB-bla ME-180 cells, beta-lactamase FRET ratio, 16 h; activation: stronger effect = higher value. The gist of the method:
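Readout: beta-lactamase reporter driven by an NF-kB response element, detected fluorescently as loss of FRET. Cells were the ME-180 line, treated 16 hr at 37C with pin-transferred compound.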

Test [7] has as its target Nuclear receptor subfamily 1 group I member 2 (Rattus norvegicus) (UniProt Q9R1A7). The test can be described thus: qHTS assay for small molecule activators of the rat pregnane X receptor (rPXR) signaling pathway (AID 651751; call rule not given here; also: 0% is about no effect). As to conditions: rPXR reporter cells, luciferase (One-Glo), 24 h.
Test [8] can be described thus: qHTS assay for small molecule activators of the human pregnane X receptor (PXR) signaling pathway (AID 720659; call rule not given here; also: 0% is about no effect).
Test [9] can be described thus: Cellular Toxicity (caspase-3) Jurkat (AID 655; active = well fitted curve in the direction sought with a large enough effect; an effect the other way counts as inactive or inconclusive;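 also: cells exposed to compound for 16 h at 37 °C before reading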). As to conditions: Jurkat caspase-3 activation, luminescence; caspase-3 activation: at 92.2 µM (top of the series), DMSO = 0%, tamoxifen = 100%. The gist of the method: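 Luminescent caspase-3/7 readout (aminoluciferin substrate cleavage) in human T-cell leukemia Jurkat cells after 16 hr compound exposure. Concentration-response normalized to DMSO and 100 uM tamoxifen; AC50 by standard Hill equation.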

Test [10] can be described thus: Cell Viability - LYMP2-026 (AID 989; active = well fitted curve in the direction sought with a large enough effect; an effect the other way counts as inactive or inconclusive; also: nearly all actives have a fitted effect of over 50% in size; also: potency is read from the fitted curve at half-maximal effect). The gist of the method: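 Human lymphoblastoid LYMP2-026 cells, 2500/well, exposed to compound 24 h at 37 C in complete medium. Viability as intracellular ATP by CellTiter-Glo luminescence; AC50 from Hill fits of qHTS concentration-response.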
For test [11], the target named is Bile acid receptor (Homo sapiens) (UniProt Q96RI1). Put plainly: qHTS assay for small molecule agonists of farnesoid X receptor signaling (AID 588527).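 Also: 0% = vehicle basal and 100% = reference agonist.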 Conditions: HEK293T FXR-UAS-bla, beta-lactamase ratio, 16 h; activation: stronger effect = higher value. In short, it runs like this: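 FXR-UAS-bla HEK293T, 10% dialyzed FBS; cpds up to 92 uM titration, 16 h 37 C; CCF4 dye 2 h RT; fluorescence. Normalized to chenodeoxycholic acid 100 uM (100%) and DMSO (0%); Hill fit gives EC50, efficacy.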
Sequence of Bile acid receptor (Homo sapiens) (Q96RI1 whole entry, looked up): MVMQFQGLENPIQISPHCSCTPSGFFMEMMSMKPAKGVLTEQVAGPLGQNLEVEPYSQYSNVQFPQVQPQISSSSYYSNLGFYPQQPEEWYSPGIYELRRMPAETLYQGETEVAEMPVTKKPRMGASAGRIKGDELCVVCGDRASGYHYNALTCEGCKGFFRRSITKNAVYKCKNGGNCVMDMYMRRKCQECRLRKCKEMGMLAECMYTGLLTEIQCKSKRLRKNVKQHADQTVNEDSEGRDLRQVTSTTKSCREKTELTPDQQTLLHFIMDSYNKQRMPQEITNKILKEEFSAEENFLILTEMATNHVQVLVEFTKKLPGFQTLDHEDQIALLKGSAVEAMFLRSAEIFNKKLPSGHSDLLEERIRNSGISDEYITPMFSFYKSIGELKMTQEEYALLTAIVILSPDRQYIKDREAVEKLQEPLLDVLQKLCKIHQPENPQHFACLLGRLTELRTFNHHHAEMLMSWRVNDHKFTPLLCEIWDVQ

The target in test [12] is Glucocorticoid receptor (Homo sapiens) (UniProt P04150). The test can be described thus: qHTS assay for small molecule agonists of glucocorticoid receptor signaling (AID 588532; active = well fitted curve in the direction sought with a large enough effect in the signal ratio, with a control signal flat; the % refers to the signal ratio;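 also: 100% = dexamethasone at 0.1 µM and 0% = DMSO only wells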). Conditions: HeLa MMTV-bla, beta-lactamase ratio, agonist, 18 h; activation: stronger effect = higher value, percent of dexamethasone control, DMSO zero. The gist of the method: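 Using MMTV-bla HeLa cells in medium with 1% stripped FBS and 25 mM HEPES, compounds were titrated and incubated overnight-length (18 h). Beta-lactamase cleavage of CCF4 was quantified by dual-emission fluorescence.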
Sequence of Glucocorticoid receptor (Homo sapiens) (P04150 whole entry, looked up): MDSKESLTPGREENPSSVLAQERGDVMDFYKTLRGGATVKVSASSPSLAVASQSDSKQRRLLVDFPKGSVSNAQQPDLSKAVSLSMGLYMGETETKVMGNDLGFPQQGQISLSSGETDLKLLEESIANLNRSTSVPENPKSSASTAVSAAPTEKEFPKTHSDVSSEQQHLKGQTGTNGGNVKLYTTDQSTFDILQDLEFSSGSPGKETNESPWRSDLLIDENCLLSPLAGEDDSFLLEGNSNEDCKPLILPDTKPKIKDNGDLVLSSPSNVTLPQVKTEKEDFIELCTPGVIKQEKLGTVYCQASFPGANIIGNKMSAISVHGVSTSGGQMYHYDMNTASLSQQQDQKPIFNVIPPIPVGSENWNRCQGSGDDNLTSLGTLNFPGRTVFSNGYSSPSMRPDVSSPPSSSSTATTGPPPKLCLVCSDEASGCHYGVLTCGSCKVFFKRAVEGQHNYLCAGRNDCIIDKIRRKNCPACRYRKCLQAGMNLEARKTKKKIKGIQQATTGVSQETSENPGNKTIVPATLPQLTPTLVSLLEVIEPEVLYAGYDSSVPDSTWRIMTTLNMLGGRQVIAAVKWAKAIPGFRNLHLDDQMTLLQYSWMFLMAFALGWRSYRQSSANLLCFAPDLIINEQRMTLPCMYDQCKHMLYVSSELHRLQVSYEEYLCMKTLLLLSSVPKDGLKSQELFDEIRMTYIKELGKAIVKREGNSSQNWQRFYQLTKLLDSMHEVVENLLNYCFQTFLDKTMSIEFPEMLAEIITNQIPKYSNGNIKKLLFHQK

The target is the same in test [13]. Put plainly: qHTS assay for small molecule antagonists of glucocorticoid receptor signaling (AID 588533; active = well fitted inhibition curve with a large enough effect in the signal ratio, with a control signal flat, not every such curve was filed as active; the % refers to the signal ratio;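 also: cells stimulated with 2 nM dexamethasone as agonist; % is scaled to controls: 0 for no effect and ±100 for the full control effect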). In short, it runs like this:
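Antagonist-mode qHTS: compound titrations added to GRE-bla HeLa cells, then dexamethasone 2 nM final; 18 h, 37 C. CCF4 FRET fluorescence normalized to dexamethasone and DMSO; IC50 from Hill fit.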

Test [14] addresses Retinoic acid receptor RXR-alpha (Homo sapiens) (UniProt P19793). The test can be described thus: qHTS assay for small molecule agonists of retinoid X receptor alpha signaling (AID 588544).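 Also: 0% = DMSO basal wells and 100% = reference agonist.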
Test [15] is described as follows: qHTS assay for small molecule antagonists of retinoid X receptor alpha signaling (AID 588546; active = well fitted inhibition curve with a large enough effect in the signal ratio, with a control signal flat, not every such curve was filed as active; the % refers to the signal ratio). As to conditions: HEK293T RXRa-UAS-bla, beta-lactamase ratio, antagonist mode; measured here: W530 green channel, cytotoxicity proxy. In short, it runs like this: (§1)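 Beta-lactamase reporter inhibition, read as CCF4 fluorescence ratio (ex 405, em 460/530 nm) after 2 h at RT. HEK293T UAS-bla cells, 2500/well, were stimulated with 9-cis-RA at 500 or 100 nM final alongside test compound for 18 h at 37 C.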

Test [16] can be described thus: Stat Signaling Pathway (AID 446; active = well fitted curve in either direction with a large enough effect, not every such curve was filed as active). In short, it runs like this: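 ME-180 SIE-bla cells; overnight plating; cpd + IL-6 40 pM, 5 h, 37 C; LiveBLAzer 2.5 h RT; 460/530 nm emission ratio. Normalized to 300 pM IL-6 and 125 nM JAK inhibitor controls.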
For test [17], the target named is Retinoic acid receptor RXR-alpha (Homo sapiens) (UniProt P19793). Put plainly: qHTS assay for small molecule antagonists of retinoid X receptor alpha signaling (AID 588546).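 Also: cells stimulated with 9-cis-retinoic acid as agonist; % is scaled to controls: 0 for no effect and ±100 for the full control effect.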 As to conditions: HEK293T RXRa-UAS-bla, beta-lactamase ratio, antagonist mode. The gist of the method:
as §1

A short description of test [18]: NFAT Signaling Pathway (AID 444; active = well fitted curve in either direction with a large enough effect, not every such curve was filed as active). As to conditions: Jurkat NFAT-bla M1, carbachol, beta-lactamase ratio, 5 h; at 17.2 µM (top of the series) unless noted. In short, it runs like this:
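Read-out: CCF4 FRET ratio (460 nm/530 nm) after 1 h RT dye loading, used for %activity and AC50 from titration series. Cells: Jurkat NFAT-β-lactamase/M1 line, treated with compound plus 1 uM carbachol for 5 h, 37 °C.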

Test [19] deals with 3',5'-cyclic-AMP phosphodiesterase 4B (Homo sapiens) (UniProt Q07343). The test can be described thus: qHTS Assay for Inhibitors of PDE-IV (AID 607; active = well fitted activation curve with a large enough effect in the main read-out, with a control signal flat, not every such curve was filed as active; also: % of control where 0% means no effect). The gist of the method: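 ACTOne HEK293 cells carry a modified cAMP-gated CNG channel and express endogenous PDE4; plated 1000 cells/well, compounds up to 22.9 uM final. Membrane-potential dye fluorescence (ex 535/em 590) was read; parental cells received 10 uM forskolin + 100 uM RO 20-1724.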
Sequence of 3',5'-cyclic-AMP phosphodiesterase 4B (Homo sapiens) (Q07343 whole entry, looked up): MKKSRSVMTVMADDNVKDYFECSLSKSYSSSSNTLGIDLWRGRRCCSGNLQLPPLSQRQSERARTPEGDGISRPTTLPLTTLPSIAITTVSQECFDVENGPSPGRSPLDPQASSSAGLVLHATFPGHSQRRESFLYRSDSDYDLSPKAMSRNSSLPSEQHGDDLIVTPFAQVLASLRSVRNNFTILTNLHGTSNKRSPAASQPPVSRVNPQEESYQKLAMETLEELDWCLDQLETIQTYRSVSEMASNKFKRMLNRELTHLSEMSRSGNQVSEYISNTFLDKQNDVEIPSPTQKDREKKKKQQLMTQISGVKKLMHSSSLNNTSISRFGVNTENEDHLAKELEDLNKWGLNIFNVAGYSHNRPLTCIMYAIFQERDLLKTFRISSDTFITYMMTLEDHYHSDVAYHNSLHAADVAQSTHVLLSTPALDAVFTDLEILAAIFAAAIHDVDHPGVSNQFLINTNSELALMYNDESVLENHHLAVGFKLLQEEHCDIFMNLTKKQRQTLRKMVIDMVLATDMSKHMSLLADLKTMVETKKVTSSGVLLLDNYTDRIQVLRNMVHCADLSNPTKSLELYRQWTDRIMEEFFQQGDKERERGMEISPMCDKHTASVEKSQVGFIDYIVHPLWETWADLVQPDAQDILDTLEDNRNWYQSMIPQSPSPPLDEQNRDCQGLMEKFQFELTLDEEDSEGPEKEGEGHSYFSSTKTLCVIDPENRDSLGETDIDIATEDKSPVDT

Sequence of Retinoic acid receptor RXR-alpha (Homo sapiens) (P19793 whole entry, looked up): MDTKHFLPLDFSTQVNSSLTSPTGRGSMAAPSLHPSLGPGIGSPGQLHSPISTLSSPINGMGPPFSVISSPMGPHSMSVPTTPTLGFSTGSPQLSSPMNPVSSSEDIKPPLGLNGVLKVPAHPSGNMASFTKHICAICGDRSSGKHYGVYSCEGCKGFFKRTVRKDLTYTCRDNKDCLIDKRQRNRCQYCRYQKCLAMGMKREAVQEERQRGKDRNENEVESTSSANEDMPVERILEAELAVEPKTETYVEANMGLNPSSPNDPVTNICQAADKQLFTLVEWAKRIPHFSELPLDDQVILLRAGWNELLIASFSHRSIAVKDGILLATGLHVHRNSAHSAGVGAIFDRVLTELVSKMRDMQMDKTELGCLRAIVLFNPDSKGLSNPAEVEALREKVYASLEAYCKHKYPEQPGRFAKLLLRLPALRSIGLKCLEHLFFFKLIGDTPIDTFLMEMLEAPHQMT
Sequence of Estrogen receptor (Homo sapiens) (P03372 whole entry, looked up): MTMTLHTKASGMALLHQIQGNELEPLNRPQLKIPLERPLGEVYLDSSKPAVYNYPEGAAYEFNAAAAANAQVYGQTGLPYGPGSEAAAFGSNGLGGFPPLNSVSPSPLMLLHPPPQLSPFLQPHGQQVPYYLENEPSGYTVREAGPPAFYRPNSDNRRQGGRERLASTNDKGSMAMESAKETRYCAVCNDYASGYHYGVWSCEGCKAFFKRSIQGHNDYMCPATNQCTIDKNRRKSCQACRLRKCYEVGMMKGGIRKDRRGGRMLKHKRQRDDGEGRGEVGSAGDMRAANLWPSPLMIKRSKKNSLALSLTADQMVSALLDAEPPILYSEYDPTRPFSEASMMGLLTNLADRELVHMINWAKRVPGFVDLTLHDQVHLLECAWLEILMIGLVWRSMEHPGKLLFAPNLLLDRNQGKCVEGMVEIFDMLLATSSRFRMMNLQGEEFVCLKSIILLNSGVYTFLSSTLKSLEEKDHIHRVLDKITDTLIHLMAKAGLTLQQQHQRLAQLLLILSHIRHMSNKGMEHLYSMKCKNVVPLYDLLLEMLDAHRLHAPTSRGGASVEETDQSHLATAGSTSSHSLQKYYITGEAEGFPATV
Sequence of Nuclear receptor subfamily 1 group I member 2 (Rattus norvegicus) (Q9R1A7 whole entry, looked up): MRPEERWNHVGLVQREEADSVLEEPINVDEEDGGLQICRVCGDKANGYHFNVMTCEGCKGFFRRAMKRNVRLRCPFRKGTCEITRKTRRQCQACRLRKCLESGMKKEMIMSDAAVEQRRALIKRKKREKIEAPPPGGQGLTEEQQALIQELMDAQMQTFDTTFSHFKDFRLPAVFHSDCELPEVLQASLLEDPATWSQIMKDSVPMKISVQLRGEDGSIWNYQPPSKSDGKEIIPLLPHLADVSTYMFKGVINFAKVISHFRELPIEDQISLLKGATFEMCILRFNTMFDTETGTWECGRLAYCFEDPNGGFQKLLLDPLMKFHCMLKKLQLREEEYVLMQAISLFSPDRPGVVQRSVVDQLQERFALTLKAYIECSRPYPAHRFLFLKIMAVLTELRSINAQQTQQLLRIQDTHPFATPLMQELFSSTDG
Sequence of Vitamin D3 receptor (Homo sapiens) (P11473 whole entry, looked up): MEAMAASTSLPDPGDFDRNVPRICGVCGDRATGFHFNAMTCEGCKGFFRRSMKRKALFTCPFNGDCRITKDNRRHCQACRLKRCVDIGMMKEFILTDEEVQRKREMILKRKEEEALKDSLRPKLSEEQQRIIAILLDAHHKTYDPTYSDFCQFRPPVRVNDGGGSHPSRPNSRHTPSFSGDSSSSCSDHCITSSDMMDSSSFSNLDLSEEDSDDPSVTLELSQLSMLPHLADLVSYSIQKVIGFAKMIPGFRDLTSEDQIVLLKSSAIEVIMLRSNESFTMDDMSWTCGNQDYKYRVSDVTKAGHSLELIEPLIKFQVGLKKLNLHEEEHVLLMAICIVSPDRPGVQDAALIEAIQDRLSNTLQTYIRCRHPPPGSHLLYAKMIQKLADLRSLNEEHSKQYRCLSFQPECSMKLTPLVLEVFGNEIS

As to `C(=NC1CCCCC1)=NC1CCCCC1`, the Potency result in test [1], in test [2] and in test [3] was “inactive” in each case. The activity change % (negative = inhibition) in test [4] was -20.1% (inactive) and -3.06% (inactive). In addition, in [5], the Potency is 24.3 µM (active). Further, the activation in [6] is 0.442% (inactive) and -0.633% (inactive). In addition, the max response in test [7] is 0.443% (inactive) and 0.275% (inactive). In addition, the compound was called inactive in test [8].
For `FC(F)(F)c1ccc(Cl)cc1`, the caspase-3 activation in test [9] is 2.36% (inactive). Further, the Potency result in test [10], in [1], in test [13], in test [2], in test [14] and in test [3] was “inactive” in each case. For the same compound, the Potency result in test [5] is “inactive”. The activation in test [11] is 3.21% (inactive) and 2.89% (inactive); in test [12], 4.86% (inactive); in test [6], 0.334% (inactive) and 1.17% (inactive). Moreover, the max response in [15] was -9.15%; in [7] it was -0.484% (inactive) and -1.67% (inactive). Moreover, the activity change % (negative = inhibition) in test [4] was 6.64% (inactive). Also, in [8], the outcome was inactive.
Consider `CN1CCC(OC(=O)C2c3ccccc3Oc3ccccc32)CC1`, for which the compound was classed as inactive in [16].
As for `Nc1ccccc1C(=O)OCCc1ccccc1`, the caspase-3 activation in [9] was -5.89% (inactive). Also, the Potency result in test [10], in [13] and in test [2] was “inactive” in each case. The activation in [12] was -0.582% (inactive); in test [6], 0.217% (inactive). In addition, the figures for the max response in test [15] and in test [17] were -8.78% and -9.65% (inactive), respectively. Further, in [4], the activity change % (negative = inhibition) was -14.2% (inactive). Besides, the result in [8] was inactive.
For `O=[N+]([O-])c1cc(C(F)(F)F)cc([N+](=O)[O-])c1Cl`, the Potency in [10] was 31.6 µM (active). Besides, the Potency entry in test [1], in [13], in [14] and in [5] was “inactive” each time. Besides, the activation is -1.74% (inactive) in [11], -2.51% (inactive) in test [12] and -0.593% (inactive) in [6]. Moreover, the values for the max response in test [15], in [17] and in test [7] were 0.867%, 20% (inactive) and -2.25% (inactive), respectively. The activity change % (negative = inhibition) in test [4] was -4.32% (inactive). Besides, the compound was classed as inactive in [8].
As to `N#CSCSC#N`, the caspase-3 activation in test [9] is -5.48% (active). Besides, in [10], the Potency is 7.94 µM (active). Also, the activation was 17.3% (inactive) in [11] and 0.19% (inactive) in test [12].
As to `C[C@@H]1O[C@@H](O[C@H]2C[C@@H](O)[C@]3(CO)[C@@H]4[C@@H](O)C[C@]5(C)[C@H](C6=CC(=O)OC6)CC[C@@]5(O)[C@H]4CC[C@@]3(O)C2)[C@H](O)[C@H](O)[C@@H]1O`, the activity change, negative = inhibition in test [18] is -76.4% [at 38 µM] (active). For the same compound, the call in test [19] was inactive.
